# In PubChem BioAssay (NCI):
# About 83,000 compounds went through this panel and 20% of them were active in at least one assay; those are over-represented in the sample as a whole.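 Each cell line was grown in a 96-well plate and treated with one concentration of compound for 48 hours. Values below 10 were considered active.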 Values without a mark were called inactive. Activity calls are given as the source filed them.
# Key:
# Experiment in all cases: NCI-60 one-dose screen, 48 h (100 = growth as untreated, 0 = no growth, -100 = all killed)
# SR leukemia = conditions: 10 µM
# RPMI-8226 leukemia = conditions: 10 µM
# OVCAR-8 ovarian = conditions: 10 µM
# OVCAR-5 ovarian = conditions: 10 µM
# OVCAR-4 ovarian = conditions: 10 µM
# SK-OV-3 ovarian = conditions: 10 µM
# IGROV1 ovarian = conditions: 10 µM
# OVCAR-3 ovarian = conditions: 10 µM
# HS 578T breast = conditions: 10 µM
# NCI/ADR-RES ovarian = conditions: 10 µM
# T-47D breast = conditions: 10 µM
# BT-549 breast = conditions: 10 µM
# MDA-MB-435 melanoma = conditions: 10 µM
# SW-620 colon = conditions: 10 µM
# MCF7 breast = conditions: 10 µM unless noted
# HCT-116 colon = conditions: 10 µM
# HCC-2998 colon = conditions: 10 µM
# KM12 colon = conditions: 10 µM
SMILES,growth (SR leukemia),growth (RPMI-8226 leukemia),growth (OVCAR-8 ovarian),growth (OVCAR-5 ovarian),growth (OVCAR-4 ovarian),growth (SK-OV-3 ovarian),growth (IGROV1 ovarian),growth (OVCAR-3 ovarian),growth (HS 578T breast),growth (NCI/ADR-RES ovarian),growth (T-47D breast),growth (BT-549 breast),growth (MDA-MB-435 melanoma),growth (SW-620 colon),growth (MCF7 breast),growth (HCT-116 colon),growth (HCC-2998 colon),growth (KM12 colon)
O=C1Cc2ccccc2C(=O)O1,79.3%,93.4%,102%,106%,112%,114%,114%,127%,107%,114%,108%,101%,107%,105%,102%,98.2%,112%,115%
CN(C)/N=C/c1ccccc1O,97.9%,113%,91.3%,89.9%,100%,105%,102%,110%,99.7%,115%,98.6%,97.5%,107%,100%,106%,94.6%,117%,107%
O=C(O)CCC(=O)OC(C1CO1)C(OC(=O)CCC(=O)O)C1CO1 (stereo unspecified),101%,90.4%,95.9%,93.4%,107%,96.8%,110%,103%,113%,109%,94%,108%,103%,106%,90.6%,99.2%,108%,101%
CC(=Nc1ccccc1)C1=C(O)C(Cc2cccc(F)c2)NC1=O (stereo unspecified),0.385% (active),9.85% (active),1.8% (active),25.6%,36.4%,4.34% (active),13.8%,-36.1% (active),45.6%,7.11% (active),72.6%,-20.2% (active),-46.2% (active),26.8%,20.9%,7.22% (active),26.9%,-3.04% (active)
CNS(=O)(=O)c1ccc(Cl)c(Cl)c1,78.1%,136%,99.2%,98.5%,99.8%,105%,114%,123%,98.9%,110%,99.2%,112%,98.7%,104%,98%,107%,118%,108%
N#CCCc1ccc(O)cc1,94.6%,102%,93.9%,95.6%,111%,106%,116%,110%,102%,116%,101%,114%,99.8%,102%,98.4%,116%,115%,114%
CCOc1ccc2[nH]c(=S)sc2c1,97.7%,97.1%,96.4%,97.6%,108%,105%,88.5%,117%,96%,104%,94.5%,107%,99.3%,102%,102%,105%,97.9%,116%
Cc1cc2ccccc2c(O)c1C#N,108%,97.4%,99.7%,103%,114%,89.4%,114%,108%,108%,96%,88.8%,97.6%,108%,104%,99.3%,105%,,105%
N=c1c(C(=O)OCc2ccccc2)ncc(CCl)n1O,82.6%,76.8%,101%,103%,91.3%,107%,95%,99.1%,114%,105%,93.9%,80.6%,96.1%,86.9%,91.9%,78.3%,104%,102%
NC(=O)c1ccc(N=C(N)N=C(N)N)cc1,97.4%,107%,98.8%,97.8%,98.2%,100%,102%,105%,99.6%,105%,95.7%,108%,85%,104%,92.7%,105%,97.7%,99.3%
Clc1ccc(-c2n[nH]c3c2Cc2ccccc2-3)cc1Cl,112%,57.9%,110%,111%,99.9%,99.4%,63%,110%,110%,95.1%,29%,97.6%,107%,111%,35.4%,90.8%,92.2%,102%
CCOC(=O)C(CCC(C)C)C(=O)OCC,79.7%,98.8%,95.6%,107%,107%,106%,102%,109%,115%,108%,100%,104%,102%,102%,97.5%,108%,101%,104%
CC(=O)NCc1cc(C)c(C)cc1C,97.6%,88.1%,104%,95.5%,106%,97.6%,104%,101%,108%,105%,89%,100%,114%,107%,97.4%,101%,115%,95.7%
COC(=O)C(O)c1ccccc1 (stereo unspecified),108%,111%,108%,97.6%,113%,105%,123%,104%,125%,110%,107%,109%,107%,111%,99.3%,97.7%,104%,106%
CC1CCC2C(C)(C)C3CC12CC1OC13C (stereo unspecified),117%,108%,105%,105%,99.3%,103%,114%,110%,103%,107%,99.3%,107%,107%,98.8%,102%,101%,127%,111%
O=C(O)c1ccnc(Br)c1,109%,115%,103%,107%,107%,101%,117%,112%,107%,111%,96.9%,105%,104%,103%,91.7%,103%,107%,103%
CCN=c1cc2sc3cc(NCC)c(C)cc3nc-2cc1C,13.4%,2.43% (active),-16.3% (active),27.5%,17.2%,16.1%,15.2%,-33.8% (active),50.8%,19.9%,-1.96% (active),36.4%,-35.1% (active),0.622% (active),-11.5% (active),7.17% (active),30.7%,-1.68% (active)
Clc1ccc(-c2nnc(-c3cccc4ccccc34)o2)cc1,85.5%,101%,94.7%,93.3%,84.1%,91.6%,69.2%,103%,103%,95.6%,53.4%,104%,96%,93%,32.2%,93.9%,104%,102%
CCCCC/C=N/Nc1nc(C)cc(=O)[nH]1,90.4%,119%,100%,104%,107%,113%,109%,114%,101%,99.9%,103%,109%,95.7%,104%,92.9%,101%,98.8%,106%

SMILES,growth (SR leukemia),growth (RPMI-8226 leukemia),growth (OVCAR-8 ovarian),growth (OVCAR-5 ovarian),growth (OVCAR-4 ovarian),growth (SK-OV-3 ovarian),growth (IGROV1 ovarian),growth (OVCAR-3 ovarian),growth (HS 578T breast),growth (NCI/ADR-RES ovarian),growth (T-47D breast),growth (BT-549 breast),growth (MDA-MB-435 melanoma),growth (SW-620 colon),growth (MCF7 breast),growth (HCT-116 colon),growth (HCC-2998 colon),growth (KM12 colon)
C1CNC(C2=NCCN2)=N1,96.1%,109%,102%,105%,105%,104%,107%,94.2%,101%,108%,101%,111%,93.4%,100%,98.7%,96.7%,92.3%,95.4%
COCCCC/C(=N\OCCN)c1ccc(C(F)(F)F)cc1,85.8%,100%,102%,92.5%,110%,105%,105%,105%,97.6%,102%,86.4%,107%,99.4%,97.1%,108%,101%,116%,107%
C/C(=N/NC(N)=O)c1ccco1,87.3%,118%,106%,100%,110%,84.1%,104%,104%,110%,101%,83.5%,102%,107%,109%,98.4%,101%,92.1%,102%
c1ccc2c(N3CCCCC3)ncnc2c1,105%,66.9%,94.4%,99.9%,96.8%,94%,96%,97.3%,116%,91%,130%,90.8%,109%,98%,96.6%,88.4%,81.1%,103%
Cc1cc(C(O)(c2ccc(Nc3ccccc3)cc2)c2ccc(Nc3ccc(S(=O)(=O)O)cc3)cc2)ccc1N (stereo unspecified),7.14% (active),-28.8% (active),6.11% (active),-65.8% (active),-5.82% (active),31.3%,5.51% (active),-29.1% (active),1.91% (active),18.8%,-5.86% (active),22.6%,-67.4% (active),-32.6% (active),-3.23% (active),6.56% (active),-20.5% (active),4.39% (active)
COc1ncnc2c1cnn2C,82.6%,107%,103%,103%,117%,104%,110%,109%,114%,104%,97.1%,95.4%,107%,105%,101%,103%,,103%
O=C1Cc2cc(O)ccc2O1,91.8%,96.1%,102%,113%,118%,99.8%,104%,120%,119%,107%,101%,109%,105%,113%,101%,101%,105%,112%
S=c1[nH]ccn1-c1ccccc1Cl,101%,95.6%,105%,114%,103%,111%,108%,98.2%,142%,115%,107%,117%,108%,111%,99.5%,107%,113%,104%
Cc1cc2nc(CO)[nH]c2cc1C,122%,87.9%,101%,100%,103%,108%,108%,105%,151%,107%,124%,105%,109%,103%,120%,108%,109%,103%
Cc1ccc(C(O)C2CC2)cc1 (stereo unspecified),91.7%,99.3%,94.1%,94%,105%,106%,96.8%,106%,104%,107%,97.4%,107%,103%,100%,104%,107%,113%,107%
NCCC(=O)c1ccc(Cl)cc1,93.8%,110%,101%,118%,110%,95.7%,117%,105%,109%,103%,91.4%,109%,110%,102%,110%,102%,97.6%,98.1%
COC(=O)c1ccc(NC(=O)CCl)cc1,38.7%,70.4%,85.5%,96.4%,95.4%,96.7%,50.6%,82.4%,74.9%,97.1%,69.7%,67.9%,73.8%,76.6%,58.3%,70%,113%,83.6%
CCCCCC(C)(CC(=O)O)CC(=O)O,94.1%,119%,103%,97.4%,104%,114%,110%,126%,107%,119%,104%,113%,107%,106%,90%,112%,113%,115%
N#Cc1ccc(NC(=O)Nc2cccc(C#N)c2)cc1,72.2%,30.9%,83.6%,116%,91.2%,115%,78%,105%,99.1%,90.1%,66.9%,108%,78.8%,95.8%,82.8%,82.5%,95.1%,102%
CC(=O)c1ccc(N=C(C#N)C2=C(O)c3ccccc3C2=O)cc1,91.1%,117%,103%,119%,108%,95%,115%,112%,107%,105%,93.4%,98.3%,110%,114%,83.1%,106%,98.1%,107%
C=CCNc1ccccc1,96.9%,92.8%,107%,106%,94%,101%,115%,116%,110%,114%,103%,99%,119%,106%,87.4%,92.4%,,109%
CCC(C#N)(CC)c1ccccc1,108%,104%,107%,104%,113%,102%,112%,109%,108%,102%,95.3%,100%,104%,104%,95.4%,105%,,106%
CCCNc1ccc(C2=NCCCN2)cc1,96.9%,98.2%,95.4%,101%,100%,107%,86%,99.2%,103%,95.2%,97.3%,90%,95.9%,102%,97.7%,97%,,94.5%
